Our source for the Potency values is PubChem BioAssay (Tox21).

Where “and” joins values, the source holds several entries; their conditions need not be identical. Equal values may be shown once. Records with an inconclusive call do not appear. Entries that show only a call come without a potency. Calls of active or inactive are those of the source. The call rests on the fitted dose curve; in most records, active means well fitted inhibition curve with a large enough effect in the signal ratio in the repeat runs (not every such curve was filed as active); inconclusive means weak or mixed curves, or effect the other way; inactive means no such curve, though single readings can be large or run the other way; the % refers to the signal ratio.
Potency means the concentration at half of the fitted maximal effect.

Glucocorticoid receptor (Homo sapiens), sequence (P04150 whole entry, looked up): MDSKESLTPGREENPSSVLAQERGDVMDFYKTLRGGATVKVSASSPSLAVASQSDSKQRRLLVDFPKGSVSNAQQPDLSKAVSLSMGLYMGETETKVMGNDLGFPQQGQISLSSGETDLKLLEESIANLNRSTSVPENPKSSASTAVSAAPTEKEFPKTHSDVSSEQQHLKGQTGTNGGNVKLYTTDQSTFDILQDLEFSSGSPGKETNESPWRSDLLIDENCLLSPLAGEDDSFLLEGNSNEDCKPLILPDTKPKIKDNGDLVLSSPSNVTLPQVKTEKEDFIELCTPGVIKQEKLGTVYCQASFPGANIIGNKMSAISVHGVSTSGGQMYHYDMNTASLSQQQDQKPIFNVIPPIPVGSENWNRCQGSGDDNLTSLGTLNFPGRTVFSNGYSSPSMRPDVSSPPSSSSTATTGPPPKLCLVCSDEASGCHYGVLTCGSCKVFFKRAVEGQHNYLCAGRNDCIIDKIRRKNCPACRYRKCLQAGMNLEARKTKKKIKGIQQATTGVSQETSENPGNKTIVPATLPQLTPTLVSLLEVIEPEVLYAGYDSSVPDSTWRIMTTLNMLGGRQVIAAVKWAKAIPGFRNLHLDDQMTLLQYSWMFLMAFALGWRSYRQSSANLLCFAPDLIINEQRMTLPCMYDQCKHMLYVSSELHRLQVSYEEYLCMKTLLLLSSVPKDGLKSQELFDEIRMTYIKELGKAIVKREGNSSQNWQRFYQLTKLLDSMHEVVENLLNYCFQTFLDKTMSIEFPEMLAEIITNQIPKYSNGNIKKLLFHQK

In this test the target is Glucocorticoid receptor (Homo sapiens) (UniProt P04150). Put plainly: qHTS assay to identify small molecule antagonists of the glucocorticoid receptor (GR) signaling pathway (AID 720692). The conditions noted are these: GR-bla HeLa, beta-lactamase FRET ratio, dexamethasone-stimulated, 18 h; series mostly up to 58.5 µM. An excerpt:
U.S. Tox21 Program National Center for Advancing Translational Sciences [NCATS] NIH Chemical Genomics Center [NCGC] U.S. Environmental Protection Agency [EPA] National Institutes of Environmental Health Sciences [NIEHS] National Toxicology Program [NTP] U.S. Food and Drug Administration [FDA] Tox21 Assay Overview: The Glucocorticoid receptor (GR) is one of the members of the nuclear receptor family of ligand-dependent transcription factors. GR plays a critical role in carbohydrate, protein and lipid metabolisms and programmed cell death. CellSensor GR-bla HeLa cell line (Invitrogen) contains a beta-lactamase reporter gene under the control of the glucocorticoid response element stably integrated into HeLa cells, a cervical cancer cell line that expresses glucocorticoid receptor. The activation of the reporter gene under culture conditions can be detected by fluorescence intensity. This cell line has been used to screen the Tox21 10K compound library and to identify the compounds that inhibit the GR signaling.
Tox21 Assay Protocol Summary: The GR-bla HeLa cells were dispensed at 1500 cells/5 ul/well in 1536-well black wall/clear bottom plates using a Multidrop Combi (ThermoFisher Scientific, Waltham, MA) dispenser. After the assay plates were incubated at a 37 C/5% CO2 incubator for 4 hours, 23 nL of compounds dissolved in DMSO, positive controls or DMSO only was transferred to the assay plate by a pintool station (Kalypsys, San Diego, CA), followed by addition of 1 uL of dexamethasone (5 nM, final concentration in the well). The plates were incubated at 37 C for 18 hours. After 1 uL of LiveBLAzerTM B/G FRET substrate was added using a Flying Reagent Dispenser (Aurora Discovery, San Diego, CA), the plates were incubated at room temperature for 2 hours, and fluorescence intensity was measured by an Envision plate reader (PerkinElmer, Shelton, CT).
For orientation: qHTS replaces the single test concentration by a dilution series.
With `CC(C)(C)OOC(=O)c1ccccc1`, the Potency result is “inactive”. As to `Clc1ccc(Cl)cc1`, the Potency entry is “inactive”.

On to `C#CC(C)(C)NC(=O)c1cc(Cl)cc(Cl)c1`, for which the Potency entry was “inactive”. As to `CC1C=[C-]C=C1.[C-]#[O+].[C-]#[O+].[C-]#[O+].[Mn]`, the Potency result was “inactive”. The result for `CN1C(=O)CN=C(c2ccccc2)c2cc(Cl)ccc21` reads 13.4 µM (active) and 28 µM (active); that for `Clc1ccccc1Cl`, “inactive”. Regarding `O=C(NC(=O)c1c(F)cccc1F)Nc1cc(Cl)c(OC(F)(F)C(F)C(F)(F)F)cc1Cl` (stereo not given), the Potency entry was “inactive”. In the case of `CC(C)C#N`, the Potency result is “inactive”. Take `O=C(O)c1ccccn1`: the Potency entry was “inactive”. As for `CCCCN(CCCC)SN(C)C(=O)Oc1cccc2c1OC(C)(C)C2`, the Potency entry is “inactive”. For `O=[N+]([O-])c1ccc(Oc2ccc(Cl)cc2Cl)cc1` the value was “inactive”; for `O=[N+]([O-])c1ccc([As](=O)(O)O)cc1`, “inactive”; for `c1ccc2c(c1)Oc1ccccc1O2`, “inactive”. As for `CCCCCOC(=O)c1ccccc1C(=O)OCCCCC`, the Potency result was “inactive”. Consider `O=[N+]([O-])c1ccccc1`, for which the Potency entry is “inactive”.

`CCOP(=S)(OCC)SCCSCC`: the Potency result was “inactive”. With `O=C1CCCN1`, the Potency entry was “inactive”. As to `CN(C)N=O`, the Potency entry is “inactive”.

With `BrCCBr`, the Potency entry is “inactive”. As for `Nc1c(Cl)c(Cl)nc(C(=O)O)c1Cl`, the Potency entry was “inactive”. On to `CC(C)(C)C(O)(CCc1ccc(Cl)cc1)Cn1cncn1` (stereo not given), for which the Potency is 43.6 µM (active).

Take `CC(C)(Cl)Cl`: the Potency entry is “inactive”. Regarding `COC(=O)c1ccccc1N`, the Potency result is “inactive”.

In the case of `C=CCO`, the Potency result was “inactive”. `c1cc2c3c(cccc3c1)CC2`: the Potency entry was “inactive”. For `CCCCCCCCCCCC#N`, the Potency result was “inactive”. With `CC(C#N)CCC#N` (stereo not given), the Potency result is “inactive”. For `ClCc1cccnc1`, the Potency result is “inactive”. `CC(C)C1(C)N=C(c2nc3ccccc3cc2C(=O)O)NC1=O` (stereo not given): the Potency result was “inactive”. The result for `C#CCN(C)[C@H](C)Cc1ccccc1` reads “inactive”; that for `CCN(CC)c1ccccc1`, “inactive”. Consider `CCOC(=O)c1ccccc1C(=O)OCC`, for which the Potency result is “inactive”. The result for `CNC(=O)Oc1ccccc1OC(C)C` reads “inactive”; that for `CN(C)CCO`, “inactive”. For `CC(C)=C[C@@H]1[C@@H](C(=O)OCc2coc(Cc3ccccc3)c2)C1(C)C` the value was “inactive”; for `CCCCCCCCCl`, “inactive”; for `CC(NC(C)(C)C)C(=O)c1cccc(Cl)c1` (stereo not given), “inactive”. On to `O=c1[nH]c(=O)[nH]c(=O)[nH]1`, for which the Potency entry was “inactive”. `c1ccc2c(c1)oc1ccccc12`: the Potency entry is “inactive”.

For `CC(C)N1C(=O)c2ccccc2NS1(=O)=O`, the Potency result was “inactive”.
